The values below come from ChEMBL document CHEMBL1961873, “Compounds: GSK PKIS; Assays: Nanosyn kinase panel” (2012).

As a reminder, the inhibition is the drop in the measured response relative to a control, in per cent.

Test [1] has as its target Mast/stem cell growth factor receptor Kit (Homo sapiens) (UniProt P10721). As to conditions: at 1 µM.
Test [2] has as its system Mast/stem cell growth factor receptor Kit (Homo sapiens), P10721 [D816V]. As to conditions: at 0.1 µM.
Test [3] shares this test system. To be noted: at 1 µM.
Test [4] relates to Mast/stem cell growth factor receptor Kit (Homo sapiens), P10721 [T670I]. To be noted: at 0.1 µM.
Mast/stem cell growth factor receptor Kit (Homo sapiens), P10721 [T670I], sequence (P10721 whole entry T670I): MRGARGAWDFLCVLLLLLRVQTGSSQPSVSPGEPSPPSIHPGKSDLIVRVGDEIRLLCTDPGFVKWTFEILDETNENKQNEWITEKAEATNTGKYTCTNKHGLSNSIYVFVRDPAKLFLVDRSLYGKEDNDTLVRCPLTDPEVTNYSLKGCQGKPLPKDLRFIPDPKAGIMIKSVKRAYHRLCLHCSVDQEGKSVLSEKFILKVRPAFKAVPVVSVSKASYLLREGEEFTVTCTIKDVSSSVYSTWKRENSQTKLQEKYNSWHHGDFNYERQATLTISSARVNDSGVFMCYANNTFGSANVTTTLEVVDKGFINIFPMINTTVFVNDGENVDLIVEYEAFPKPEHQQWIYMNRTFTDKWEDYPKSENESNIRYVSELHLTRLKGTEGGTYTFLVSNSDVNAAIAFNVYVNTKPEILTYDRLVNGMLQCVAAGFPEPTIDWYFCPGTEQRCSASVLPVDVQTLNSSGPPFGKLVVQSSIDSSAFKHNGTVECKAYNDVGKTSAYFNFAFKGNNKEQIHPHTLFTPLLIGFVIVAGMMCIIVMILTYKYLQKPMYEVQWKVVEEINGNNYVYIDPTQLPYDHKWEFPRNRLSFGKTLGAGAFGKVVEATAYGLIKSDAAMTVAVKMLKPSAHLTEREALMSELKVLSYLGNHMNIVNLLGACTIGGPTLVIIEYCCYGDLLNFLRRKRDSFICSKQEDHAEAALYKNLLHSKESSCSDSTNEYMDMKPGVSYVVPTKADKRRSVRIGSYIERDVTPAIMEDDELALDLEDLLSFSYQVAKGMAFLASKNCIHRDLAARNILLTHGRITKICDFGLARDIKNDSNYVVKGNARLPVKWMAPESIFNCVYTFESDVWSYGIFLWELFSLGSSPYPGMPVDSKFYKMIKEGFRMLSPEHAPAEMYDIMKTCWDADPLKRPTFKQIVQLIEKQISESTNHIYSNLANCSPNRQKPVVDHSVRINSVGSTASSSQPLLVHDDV
The test system is the same in test [5]. As to conditions: at 1 µM.
Test [6] concerns Mast/stem cell growth factor receptor Kit (Homo sapiens), P10721 [V560G]. As to conditions: at 0.1 µM.
Mast/stem cell growth factor receptor Kit (Homo sapiens), P10721 [V560G], sequence (P10721 whole entry V560G): as the sequence (P10721 whole entry T670I) above, with V560G, I670T counted along it
Test [7] has the same test system. To be noted: at 1 µM.
Test [8] addresses Tyrosine-protein kinase Lck (Homo sapiens) (UniProt P06239). As to conditions: at 0.1 µM.
The target is the same in test [9]. To be noted: at 1 µM.
Test [10] has as its target Leukocyte tyrosine kinase receptor (Homo sapiens) (UniProt P29376). As to conditions: at 0.1 µM.

Mast/stem cell growth factor receptor Kit (Homo sapiens), P10721 [D816V], sequence (P10721 whole entry D816V): as the sequence (P10721 whole entry T670I) above, with I670T, D816V counted along it
Mast/stem cell growth factor receptor Kit (Homo sapiens), sequence (P10721 whole entry): as the sequence (P10721 whole entry T670I) above, with I670T counted along it
Tyrosine-protein kinase Lck (Homo sapiens), sequence (P06239 2-509 limits assumed): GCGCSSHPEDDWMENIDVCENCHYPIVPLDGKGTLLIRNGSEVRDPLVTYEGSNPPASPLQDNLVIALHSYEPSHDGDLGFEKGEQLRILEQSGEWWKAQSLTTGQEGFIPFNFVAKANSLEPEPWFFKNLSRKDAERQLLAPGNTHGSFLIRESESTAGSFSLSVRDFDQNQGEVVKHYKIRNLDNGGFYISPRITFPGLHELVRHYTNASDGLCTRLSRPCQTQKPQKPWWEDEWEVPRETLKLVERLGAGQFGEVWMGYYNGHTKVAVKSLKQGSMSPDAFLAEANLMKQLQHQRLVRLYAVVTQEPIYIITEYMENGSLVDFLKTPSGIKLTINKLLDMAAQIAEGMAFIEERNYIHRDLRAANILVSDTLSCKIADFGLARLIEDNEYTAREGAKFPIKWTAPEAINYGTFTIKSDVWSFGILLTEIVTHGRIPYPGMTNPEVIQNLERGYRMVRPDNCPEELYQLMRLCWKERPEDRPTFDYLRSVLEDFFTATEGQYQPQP
Leukocyte tyrosine kinase receptor (Homo sapiens), sequence (P29376 whole entry): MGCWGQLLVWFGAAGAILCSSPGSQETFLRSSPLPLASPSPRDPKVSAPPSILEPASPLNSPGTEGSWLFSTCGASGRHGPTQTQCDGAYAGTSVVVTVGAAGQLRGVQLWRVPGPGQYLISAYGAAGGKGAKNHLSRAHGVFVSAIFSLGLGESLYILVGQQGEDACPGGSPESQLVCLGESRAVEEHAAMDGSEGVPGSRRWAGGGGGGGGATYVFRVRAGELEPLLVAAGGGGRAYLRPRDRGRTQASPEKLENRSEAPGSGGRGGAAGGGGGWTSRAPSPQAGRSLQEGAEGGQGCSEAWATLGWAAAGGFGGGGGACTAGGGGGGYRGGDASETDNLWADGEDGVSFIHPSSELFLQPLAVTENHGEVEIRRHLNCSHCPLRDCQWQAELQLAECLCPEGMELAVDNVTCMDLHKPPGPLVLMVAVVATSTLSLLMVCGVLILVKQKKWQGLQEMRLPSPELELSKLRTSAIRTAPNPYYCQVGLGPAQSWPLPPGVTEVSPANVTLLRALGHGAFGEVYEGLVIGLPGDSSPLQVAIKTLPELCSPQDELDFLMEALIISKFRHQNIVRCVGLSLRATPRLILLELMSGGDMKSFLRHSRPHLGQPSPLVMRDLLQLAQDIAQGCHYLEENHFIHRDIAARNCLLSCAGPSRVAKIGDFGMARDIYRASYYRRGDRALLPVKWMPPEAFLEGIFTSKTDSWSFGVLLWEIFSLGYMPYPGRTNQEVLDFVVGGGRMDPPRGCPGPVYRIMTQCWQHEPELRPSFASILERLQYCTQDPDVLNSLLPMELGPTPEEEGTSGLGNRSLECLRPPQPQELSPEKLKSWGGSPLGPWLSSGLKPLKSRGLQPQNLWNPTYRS

Consider `Cc1ccc2c(-c3ccnc(Nc4ccc5c(c4)OCCO5)n3)c(-c3ccc(C(F)(F)F)cc3)nn2n1`, for which the inhibition in [1] is 2.39%; in [2], -1.16%; in [3], 0.16%; in test [4], -0.41%; in test [5], -0.07%; in test [6] it was 0.29%. Also, the inhibition was determined as 0.88% in [7], 1.9% in [8], 8.08% in test [9] and 0.85% in test [10].
As for `CN(C)C(=O)O[C@H]1CN[C@H](C#Cc2cc3ncnc(Nc4ccc(OCc5cccc(F)c5)c(Cl)c4)c3s2)C1`, the inhibition was 3% in test [1]; 2.35% in [2]; -1.14% in test [3]; 1.09% in [4]; 0.88% in test [5]; 0.04% in [6]. The inhibition in [7] was 2.8%; in [8] it was 1.92%; in test [9], 3.02%; in test [10] it was 1.7%.
For `CS(=O)(=O)CCNCc1nc(-c2ccc3ncnc(Nc4ccc(OCc5cccc(C(F)(F)F)c5)cc4)c3c2)cs1`, the inhibition is 12.8% in [1]; -0.14% in test [2]; 1.52% in test [3]; -0.86% in [4]; 3.13% in [5]; 0.77% in test [6]. The inhibition in [7] was found to be 6.02%; in test [8], 2.25%; in test [9], 6.83%; in test [10] it was 3.1%.
For `Cc1cc(O)cc(C)c1/C=C/c1cncc(C(=O)N(C)C)c1`, the inhibition in [1] is 8.58%; in test [2] it was 0.33%; in test [3], 1.49%; in test [4], 2.61%; in test [5], 1.57%; in test [6], 5.07%. The inhibition is 4.85% in test [7], 3.69% in [8], 8.38% in test [9] and 2.93% in test [10].
For `CN(c1ccc(NC(=O)Nc2ccc(OC(F)(F)F)cc2)cc1)c1ccnc(Nc2cccc(S(N)(=O)=O)c2)n1`, the inhibition in test [1] turned out to be 95.3%; in [2], 3.73%; in test [3] it was 2.45%; in test [4], 22.9%; in test [5], 89.9%; in test [6], 37.6%. In addition, the inhibition in test [7] turned out to be 93.4%; in test [8] it was 33.7%; in test [9], 80.1%; in [10], 2.69%.
On to `NS(=O)(=O)c1cccc(-c2cc3ccncc3cc2OCc2ccccc2)c1`, for which the inhibition came out at 8.38% in [1]; 6.43% in test [2]; 5.87% in test [3]; 2.04% in test [4]; 1.1% in [5]; 3.77% in [6]. Besides, the inhibition in [7] worked out at 9.47%; in [8], 2.52%; in test [9], 5.46%; in test [10] it was 2.44%.
`CCOc1nccc2c1nc(-c1nonc1N)n2CC`: the inhibition in [1] was 10.2%; in test [2], -2.27%; in test [3] it was 3.77%; in [4], 4.03%; in [5] it was 6.04%; in test [6] it was 4.82%. Further, the inhibition in test [7] was 7.59%; in test [8], 1.92%; in test [9], 3.61%; in [10], 1.89%.
Take `COc1cc(Nc2nccc(-c3cnn4ncccc34)n2)cc(OC)c1`: the inhibition in [1] was 97.3%; in [2] it was 1.93%; in test [3], 9.04%; in test [4], 80.7%; in test [5], 98.1%; in [6], 65.2%. Besides, the inhibition in test [7] is 92.5%; in [8], 2.75%; in [9] it was 19.2%; in test [10], 4.41%.
On to `CN1CCN(C(=O)c2ccc(NC(=O)Nc3ccc(N(C)c4ccnc(Nc5ccc(CS(C)(=O)=O)cc5)n4)cc3)cc2)CC1`, for which the inhibition in test [1] worked out at 88.5%; in [2], 1.27%; in [3], 2.73%; in test [4], 10.6%; in test [5], 58.7%; in test [6] it was 75.1%. Further, the inhibition in test [7] was found to be 93.2%; in test [8], 5.01%; in test [9] it was 23.9%; in [10], 2.61%.
`O=S(=O)(CCOCc1ccc(-c2ccc3ncnc(Nc4ccc(OCc5cccc(F)c5)c(Cl)c4)c3c2)o1)c1ccccc1`: the inhibition in test [1] was 0.51%; in test [2], 0.43%; in test [3], -1.83%; in [4], 5.11%; in test [5] it was 0.78%; in [6] it was -1.47%. For the same compound, the inhibition in test [7] is -2.4%; in [8] it was 1.96%; in [9] it was 3.4%; in [10] it was 2.35%.
`COC(=O)c1ccc2c(c1)C(=Cc1cc(Br)c(O)c(Br)c1)C(=O)N2`: the inhibition is 16.2% in test [1]; -0.82% in test [2]; 4.08% in [3]; 2% in [4]; 2.74% in [5]; -3.35% in [6]. For the same compound, the inhibition in test [7] was 0.2%; in [8], 5.24%; in test [9] it was 15.3%; in test [10], 6.76%.
For the compound `c1ccc(Cc2nc3ccc(Nc4ncnc5ccccc45)cc3[nH]2)cc1`, the inhibition in [1] amounted to 11.5%; in test [2] it was 2.6%; in test [3] it was 7.57%; in test [4] it was 5.98%; in test [5], 3.71%; in test [6], 2.34%. Further, the inhibition was found to be 5.96% in test [7], 2.08% in test [8], 9.45% in [9] and 2.98% in [10].
For the compound `Cc1ccc(O)cc1Nc1ccnc2ccc(S(C)(=O)=O)cc12`, the inhibition in test [1] was found to be 48.2%; in test [2], 38.2%; in test [3] it was 84.5%; in [4] it was 4.38%; in [5] it was 8%; in [6] it was 8.1%. The inhibition turned out to be 53.7% in test [7], 86.3% in [8], 97.1% in test [9] and 4.66% in test [10].
In the case of `NS(=O)(=O)c1cccc(Nc2cc(-c3ccc(F)cc3)n[nH]2)c1`, the inhibition in test [1] is 84.5%; in test [2], 2.34%; in test [3], 4.52%; in [4], 3.28%; in test [5], 20.1%; in test [6] it was 6.14%. Further, the inhibition stood at 38% in [7], 1.18% in test [8], 6.1% in [9] and 3.59% in test [10].
Turning to `CCCN1CCCC(c2ccc(Nc3nc(Nc4cc(F)ccc4C(N)=O)c4cc[nH]c4n3)c(OC)c2)C1` (stereo not given), the inhibition was 13.1% in test [1]; 4.45% in test [2]; 4.83% in test [3]; 2.47% in test [4]; 3.44% in [5]; -0.05% in test [6]. The inhibition is -0.43% in test [7], 1.09% in test [8], 6.22% in [9] and 95% in test [10].
For the compound `COc1cc(/C=N/Nc2ncnc3c2cnn3C(C)C)ccc1O`, the inhibition was 53.3% in [1]; -1.37% in test [2]; 4.07% in [3]; 3.16% in test [4]; -0.48% in test [5]; 1.9% in test [6]. The inhibition in test [7] was 7.86%; in test [8], 16.7%; in [9] it was 52.8%; in test [10], 1.55%.
As to `O=C1Nc2ccccc2/C1=C/Nc1ccc2[nH]c(=O)[nH]c2c1`, the inhibition in test [1] was 84.4%; in [2] it was 3.67%; in test [3], 10.1%; in [4], 13.6%; in test [5] it was 71.7%; in test [6], -0.78%. For the same compound, the inhibition in test [7] worked out at 21.8%; in test [8], 3.64%; in test [9] it was 11.9%; in [10], 5.48%.
